We go through six molecules from PubChem BioAssay (EPA / NIEHS).

Inconclusive results are not listed. The source made the active and inactive calls. The calls were made as follows, unless noted: active = hit-call score of the fitted dose curve at least 0.9, where 1 is the maximum; inconclusive = response in the unintended direction; inactive = score below 0.9.

The target of assay [1] is Estrogen receptor (Homo sapiens) (UniProt P03372). The assay is described as follows: ATG_ERa_TRANS: Attagene TRANS-FACTORIAL HepG2 Assay for human Estrogen Receptor alpha (ERa) (AID 2282970). To be noted: HepG2 Attagene TRANS ERa GAL4 reporter, mRNA. In short, it runs like this:
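Liver-derived HepG2 cells expressing chimeric nuclear receptor-Gal4 proteins from transient transfection were exposed for 24 hours. Gain of reporter mRNA signal versus DMSO, read by capillary electrophoresis of FAM-labelled PCR products, was recorded.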

The target in assay [2] is X-box-binding protein 1 (Homo sapiens) (UniProt P17861). Briefly: ATG_Xbp1_CIS: Attagene CIS-FACTORIAL HepG2 Assay for human X-box Binding Protein 1 (XBP1) (AID 2282972; active = hit-call score of the fitted dose curve at least 0.9, where 1 is the maximum; inactive = score below 0.9). The following applies: HepG2 XBP1 cis-element reporter, Attagene multiplex; actives raise or lower the signal. In short, it runs like this:
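Multiplexed cis-reporter readout in transfected HepG2 liver cells. Exposure lasted 24 hours. Activity in either direction was fitted against DMSO as negative control and baseline.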

The nature of assay [3]: ATG_M_19_TRANS: Attagene TRANS-FACTORIAL HepG2 Assay for M19 Transcription Factor (Internal Marker) (AID 2282974). The following applies: HepG2 Attagene TRANS-FACTORIAL M19 internal marker reporter. The gist of the method: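 Background-control readout: after 24 h chemical exposure of transfected HepG2 carrying GAL4-driven reporter units, RNA was reverse-transcribed, amplified, fluorescently labeled and sized by capillary electrophoresis; gain-of-signal fit against DMSO.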

Assay [4] addresses Bile acid receptor (Homo sapiens) (UniProt Q96RI1). The assay is described as follows: ATG_FXR_TRANS: Attagene TRANS-FACTORIAL HepG2 Assay for Farnesoid X Receptor (FXR) (AID 2282979).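 Also: hits raise reporter mRNA above DMSO so AC50 marks FXR activation.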 To be noted: HepG2 Attagene TRANS FXR-GAL4 reporter transcription. In short, it runs like this:
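Transient transfection of HepG2 with multiplexed GAL4-UAS reporter units; exogenous FXR-GAL4 chimera. Dose 24 h → TriZol RNA → oligo(dT) RT → PCR, 6-FAM primer extension, HpaI cut → CE. Gain vs DMSO.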

The target of assay [5] is Hepatocyte nuclear factor 4-alpha (Homo sapiens) (UniProt P41235). The assay is described as follows: ATG_HNF4a_TRANS: Attagene TRANS-FACTORIAL HepG2 Assay for human Hepatocyte Nuclear Factor 4 alpha (HNF4a) (AID 2282982). The following applies: HepG2 HNF4a transactivation reporter, mRNA readout. The gist of the method: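 Using HepG2 liver cells transfected with GAL4-UAS reporter units, chemical-induced mRNA increases were assessed after 24 hours. Fluorescent RT-PCR fragments were separated by capillary electrophoresis and compared with DMSO negative controls.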
Chain of Hepatocyte nuclear factor 4-alpha (Homo sapiens) (P41235 whole entry, looked up, the tested form may be a part): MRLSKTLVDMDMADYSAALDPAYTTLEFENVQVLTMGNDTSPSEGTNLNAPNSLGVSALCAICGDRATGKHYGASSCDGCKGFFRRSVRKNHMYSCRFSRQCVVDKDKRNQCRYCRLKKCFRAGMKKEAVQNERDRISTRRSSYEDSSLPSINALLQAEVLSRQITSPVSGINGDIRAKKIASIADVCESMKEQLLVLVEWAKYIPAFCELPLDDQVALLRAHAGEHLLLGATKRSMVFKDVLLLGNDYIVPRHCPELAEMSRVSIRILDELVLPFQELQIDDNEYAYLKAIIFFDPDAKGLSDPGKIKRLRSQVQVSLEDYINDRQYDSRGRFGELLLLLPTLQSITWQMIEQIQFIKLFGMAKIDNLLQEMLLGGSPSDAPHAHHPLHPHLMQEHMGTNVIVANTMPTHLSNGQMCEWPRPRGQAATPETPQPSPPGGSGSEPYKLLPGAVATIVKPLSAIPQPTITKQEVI

The nature of assay [6]: ATG_M_32_TRANS: Attagene TRANS-FACTORIAL HepG2 Assay for M32 Transcription Factor (Internal Marker) (AID 2282984).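 Also: transcript level of a background control reporter unit measured by RT-PCR and capillary electrophoresis.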 To be noted: HepG2 Attagene TRANS M32 internal marker reporter. In short, it runs like this: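 Fluorescence-detected mRNA induction, HepG2 liver cells, 24 h after dosing. Multiple GAL4-UAS reporter units introduced by transient transfection; background-control endpoint analysed for gain of signal against DMSO.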

Assay [7] addresses Transcriptional activator Myb (Homo sapiens) (UniProt P10242). The assay is described as follows: ATG_Myb_CIS: Attagene CIS-FACTORIAL HepG2 Assay for human Myeloblastosis (Myb) Proto-Oncogene Transcription Factor (AID 2282986; active = hit-call score of the fitted dose curve at least 0.9, where 1 is the maximum; inactive = score below 0.9). The following applies: HepG2 Attagene CIS-FACTORIAL Myb reporter transcription; actives raise or lower the signal. In short, it runs like this: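 Reporter mRNA is quantified by RT-PCR and capillary electrophoresis 24 h after dosing HepG2 cells transfected with cis-regulated reporter units, which track endogenous transcription factor activity. Gain and loss of signal are fitted versus DMSO baseline.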

Assay [8] addresses Nuclear respiratory factor 1 (Homo sapiens) (UniProt Q16656). Briefly: ATG_NRF1_CIS: Attagene CIS-FACTORIAL HepG2 Assay for human Nuclear Respiratory Factor 1 (NRF1) Orphan Gene (AID 2282987; active = hit-call score of the fitted dose curve at least 0.9, where 1 is the maximum; inactive = score below 0.9). To be noted: HepG2 NRF1 cis-element reporter, Attagene multiplex; actives raise or lower the signal. The gist of the method:
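Endogenous NRF1-driven reporter transcription in transfected HepG2 cells after 24 h treatment. Readout: RT-PCR products, 6-FAM labelled and resolved by capillary electrophoresis; changes fitted both directions relative to DMSO.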

Assay [9] is described as follows: ATG_NFI_CIS: Attagene CIS-FACTORIAL HepG2 Assay for human Nuclear Factor I (NFI) (AID 2282989; active = hit-call score of the fitted dose curve at least 0.9, where 1 is the maximum; inactive = score below 0.9). The following applies: HepG2 cis-regulatory reporter, NFI response element transcription; actives raise or lower the signal. In short, it runs like this: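 Cells: human liver HepG2, transiently transfected with promoter-regulated reporter transcription units. Exposure 24 h. Detection: fluorescent RT-PCR products separated by capillary electrophoresis, normalised to DMSO negative control.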

In assay [10] the target is Myc proto-oncogene protein (Homo sapiens) (UniProt P01106). The assay is described as follows: ATG_Myc_CIS: Attagene CIS-FACTORIAL HepG2 Assay for human Myelocytomatosis (Myc) Proto-Oncogene Transcription Factor (AID 2282990; active = hit-call score of the fitted dose curve at least 0.9, where 1 is the maximum; inactive = score below 0.9). The following applies: HepG2, Attagene cis-reporter transcription factor activity; actives raise or lower the signal. The gist of the method:
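HepG2 cells transiently transfected with multiple cis-promoter-driven reporter transcription units, so endogenous TF activity is read. After 24 h compound exposure, reporter mRNA was quantified by RT-PCR, 6-FAM labelling, HpaI digestion and capillary electrophoresis; bidirectional fit versus DMSO.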

The target in assay [11] is Androgen receptor (Homo sapiens) (UniProt P10275). Briefly: ATG_AR_TRANS: Attagene TRANS-FACTORIAL HepG2 Assay for human Androgen Receptor (AR) (AID 2282973). The following applies: HepG2 Attagene TRANS-FACTORIAL AR reporter transcription. In short, it runs like this:
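Steps: transfect HepG2 with multiple GAL4-UAS reporter transcription units (TRANS format, exogenous NR-Gal4 protein); dose 24 h; isolate RNA, reverse-transcribe, PCR-amplify, FAM-label, HpaI-digest; resolve by capillary electrophoresis. Positive direction vs DMSO.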

The target of assay [12] is Nuclear receptor subfamily 4 group A member 2 (Homo sapiens) (UniProt P43354). The assay is described as follows: ATG_NURR1_TRANS: Attagene TRANS-FACTORIAL HepG2 Assay for human Nuclear Receptor Related Protein 1 (NURR1) (AID 2282985). The following applies: HepG2 Attagene TRANS reporter, mRNA readout. The gist of the method:
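Chimeric NR-Gal4 proteins were expressed in human HepG2 cells bearing GAL4-UAS reporter units, and induced reporter mRNA was quantified 24 h post-dosing by RT-PCR and capillary electrophoresis.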

The target in assay [13] is Estrogen-related receptor gamma (Homo sapiens) (UniProt P62508). The assay is described as follows: ATG_ERRg_TRANS: Attagene TRANS-FACTORIAL HepG2 Assay for human Estrogen-Related Receptor gamma (ERRg) (AID 2282977).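 Also: hits increase reporter signal over DMSO so potencies reflect activators.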 To be noted: HepG2 Attagene TRANS reporter, ERRg transactivation. In short, it runs like this: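 Readout: fluorescent reporter-mRNA fragments resolved by capillary electrophoresis after RT-PCR and HpaI cut. Cells: transiently transfected HepG2 carrying GAL4-UAS reporters driven by exogenous NR-Gal4 chimeras, dosed 24 h. Activity fitted upward relative to DMSO baseline.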

For assay [14], the target named is Glucocorticoid receptor (Homo sapiens) (UniProt P04150). Briefly: ATG_GR_TRANS: Attagene TRANS-FACTORIAL HepG2 Assay for human Glucocorticoid Receptor (GR) (AID 2282978).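 Also: activators score as hits since higher reporter transcript over DMSO is fitted.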 The following applies: HepG2 Attagene TRANS GR reporter, mRNA transcription. In short, it runs like this: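 Readout is reporter transcript from a chimeric GR-Gal4 acting on GAL4-UAS in transfected human HepG2 liver cells after 24 h exposure, quantified by RT-PCR and capillary electrophoresis. Activation fitted upward against DMSO.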
Chain of Glucocorticoid receptor (Homo sapiens) (P04150 whole entry, looked up, the tested form may be a part): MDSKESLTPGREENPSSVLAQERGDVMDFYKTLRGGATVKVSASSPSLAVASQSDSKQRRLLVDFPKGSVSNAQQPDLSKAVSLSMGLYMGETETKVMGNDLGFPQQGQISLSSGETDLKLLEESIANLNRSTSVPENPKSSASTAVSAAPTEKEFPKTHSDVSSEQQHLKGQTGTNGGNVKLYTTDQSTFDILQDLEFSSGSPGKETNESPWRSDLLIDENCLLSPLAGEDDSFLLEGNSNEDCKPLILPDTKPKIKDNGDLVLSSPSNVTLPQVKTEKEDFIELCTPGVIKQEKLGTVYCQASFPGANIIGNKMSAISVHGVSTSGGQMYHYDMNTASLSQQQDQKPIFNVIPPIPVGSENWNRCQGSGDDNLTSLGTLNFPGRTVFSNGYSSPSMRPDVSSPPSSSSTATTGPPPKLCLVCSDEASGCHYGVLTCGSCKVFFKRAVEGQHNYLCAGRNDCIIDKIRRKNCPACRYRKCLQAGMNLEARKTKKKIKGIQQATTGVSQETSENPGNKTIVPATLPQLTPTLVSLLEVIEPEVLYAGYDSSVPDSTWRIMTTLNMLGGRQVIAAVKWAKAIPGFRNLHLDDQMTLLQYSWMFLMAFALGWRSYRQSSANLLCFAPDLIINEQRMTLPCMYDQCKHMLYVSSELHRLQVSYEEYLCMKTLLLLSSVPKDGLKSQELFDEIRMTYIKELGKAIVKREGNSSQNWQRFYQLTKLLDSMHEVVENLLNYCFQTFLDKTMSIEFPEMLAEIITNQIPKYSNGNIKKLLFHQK

In assay [15] the target is Steroid hormone receptor ERR1 (Homo sapiens) (UniProt P11474). The assay is described as follows: ATG_ERRa_TRANS: Attagene TRANS-FACTORIAL HepG2 Assay for human Estrogen-Related Receptor alpha (ERRa) (AID 2282971). To be noted: HepG2 Attagene TRANS reporter, ERRa transactivation. In short, it runs like this:
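Reporter transcript induction was quantified by RT-PCR and capillary electrophoresis of FAM-labelled, HpaI-cut products after 24 h treatment of HepG2 cells carrying transiently transfected GAL4-UAS reporter units and an exogenous ERRa-Gal4 fusion; activity scored as increase over DMSO.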

The nature of assay [16]: ATG_GAL4_TRANS: Attagene TRANS-FACTORIAL HepG2 Assay for GAL4 (Internal Marker) (AID 2282976). The following applies: HepG2 Attagene TRANS GAL4 internal marker reporter. The gist of the method: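 First, HepG2 cells were transfected with reporter units under GAL4-UAS control. Next, they were treated with chemical for 24 h. Finally, RNA was reverse-transcribed, PCR-amplified, FAM-labelled and resolved by capillary electrophoresis, with induction scored against DMSO.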

Assay [17] deals with Oxysterols receptor LXR-beta (Homo sapiens) (UniProt P55055). The assay is described as follows: ATG_LXRb_TRANS: Attagene TRANS-FACTORIAL HepG2 Assay for human Liver X Receptor beta (LXRb) (AID 2282981). To be noted: HepG2 Attagene TRANS GAL4-LXRb reporter, mRNA. In short, it runs like this: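 Liver-derived HepG2 cells transfected with Gal4-responsive reporters were dosed for 24 h. Activation was scored as rise in reporter mRNA, by RT-PCR and capillary electrophoresis, above DMSO baseline.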

The nature of assay [18]: ATG_M_06_TRANS: Attagene TRANS-FACTORIAL HepG2 Assay for M06 Transcription Factor (Internal Marker) (AID 2282983).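 Also: reporter transcript level by RT-PCR then capillary electrophoresis fluorescence.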 To be noted: HepG2 Attagene TRANS M06 internal marker reporter. The gist of the method: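 Background control endpoint: reporter mRNA from transiently transfected HepG2 after 24 h dosing, detected by RT-PCR with capillary electrophoresis fluorescence. Analysed for gain versus DMSO.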

For assay [19], the target named is Oxysterols receptor LXR-alpha (Homo sapiens) (UniProt Q13133). The assay is described as follows: ATG_LXRa_TRANS: Attagene TRANS-FACTORIAL HepG2 Assay for human Liver X Receptor alpha (LXRa) (AID 2282980). To be noted: HepG2 Attagene TRANS reporter, LXRa transactivation. The gist of the method:
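Transfect HepG2 with GAL4-UAS multiplex reporter constructs (TRANS format, chimeric receptor-GAL4); treat 24 h; extract RNA, reverse-transcribe, PCR-amplify, FAM-label, HpaI-digest; resolve fragments by capillary electrophoresis. Upward response vs DMSO.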

Chain of Myc proto-oncogene protein (Homo sapiens) (P01106 whole entry, looked up): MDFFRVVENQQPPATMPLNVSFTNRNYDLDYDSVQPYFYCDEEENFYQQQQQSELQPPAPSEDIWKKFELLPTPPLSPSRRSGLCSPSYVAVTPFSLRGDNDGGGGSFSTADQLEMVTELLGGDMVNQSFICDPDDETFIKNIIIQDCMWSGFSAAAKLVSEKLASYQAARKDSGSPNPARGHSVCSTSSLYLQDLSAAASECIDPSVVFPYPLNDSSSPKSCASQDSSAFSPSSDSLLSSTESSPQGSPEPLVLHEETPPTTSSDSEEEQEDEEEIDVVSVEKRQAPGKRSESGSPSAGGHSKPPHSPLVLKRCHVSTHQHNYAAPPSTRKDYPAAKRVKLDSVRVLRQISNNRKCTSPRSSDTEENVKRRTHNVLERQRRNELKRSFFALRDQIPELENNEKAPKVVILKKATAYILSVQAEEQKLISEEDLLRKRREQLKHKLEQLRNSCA
Chain of Nuclear respiratory factor 1 (Homo sapiens) (Q16656 whole entry, looked up): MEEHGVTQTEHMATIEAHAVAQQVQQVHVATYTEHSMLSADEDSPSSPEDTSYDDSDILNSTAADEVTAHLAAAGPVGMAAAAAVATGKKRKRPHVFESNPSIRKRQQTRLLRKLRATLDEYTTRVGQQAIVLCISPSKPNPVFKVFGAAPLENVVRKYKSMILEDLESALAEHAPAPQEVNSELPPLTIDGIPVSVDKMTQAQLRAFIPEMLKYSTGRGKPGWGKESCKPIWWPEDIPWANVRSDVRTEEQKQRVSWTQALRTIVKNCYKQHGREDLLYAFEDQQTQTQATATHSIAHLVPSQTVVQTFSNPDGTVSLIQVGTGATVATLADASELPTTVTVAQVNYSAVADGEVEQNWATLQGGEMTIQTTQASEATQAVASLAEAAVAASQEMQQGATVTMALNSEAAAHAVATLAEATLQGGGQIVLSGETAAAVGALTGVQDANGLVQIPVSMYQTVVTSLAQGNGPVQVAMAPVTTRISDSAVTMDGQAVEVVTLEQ
Chain of Estrogen receptor (Homo sapiens) (P03372 whole entry, looked up, the tested form may be a part): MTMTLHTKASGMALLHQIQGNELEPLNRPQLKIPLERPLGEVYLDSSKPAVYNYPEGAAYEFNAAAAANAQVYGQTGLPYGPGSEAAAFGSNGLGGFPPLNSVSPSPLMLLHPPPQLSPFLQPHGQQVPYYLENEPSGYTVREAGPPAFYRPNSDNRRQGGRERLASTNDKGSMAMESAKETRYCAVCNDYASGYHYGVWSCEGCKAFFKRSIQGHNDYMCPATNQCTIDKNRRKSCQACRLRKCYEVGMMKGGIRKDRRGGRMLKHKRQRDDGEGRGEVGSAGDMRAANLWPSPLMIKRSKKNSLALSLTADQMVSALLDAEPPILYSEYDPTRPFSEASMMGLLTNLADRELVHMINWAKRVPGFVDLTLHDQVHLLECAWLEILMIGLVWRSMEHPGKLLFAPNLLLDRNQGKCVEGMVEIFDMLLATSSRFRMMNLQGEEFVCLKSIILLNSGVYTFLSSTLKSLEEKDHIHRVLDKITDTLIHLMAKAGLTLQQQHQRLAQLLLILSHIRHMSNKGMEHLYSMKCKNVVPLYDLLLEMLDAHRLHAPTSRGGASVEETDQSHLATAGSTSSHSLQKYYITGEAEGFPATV
Chain of X-box-binding protein 1 (Homo sapiens) (P17861 whole entry, looked up): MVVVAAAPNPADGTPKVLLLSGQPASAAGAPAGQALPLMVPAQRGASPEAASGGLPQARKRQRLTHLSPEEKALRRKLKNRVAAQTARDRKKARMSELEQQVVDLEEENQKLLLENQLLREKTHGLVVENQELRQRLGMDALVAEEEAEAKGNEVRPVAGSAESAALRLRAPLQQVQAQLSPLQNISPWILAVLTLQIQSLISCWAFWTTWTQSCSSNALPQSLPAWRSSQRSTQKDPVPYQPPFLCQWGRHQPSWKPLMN
Chain of Bile acid receptor (Homo sapiens) (Q96RI1 whole entry, looked up, the tested form may be a part): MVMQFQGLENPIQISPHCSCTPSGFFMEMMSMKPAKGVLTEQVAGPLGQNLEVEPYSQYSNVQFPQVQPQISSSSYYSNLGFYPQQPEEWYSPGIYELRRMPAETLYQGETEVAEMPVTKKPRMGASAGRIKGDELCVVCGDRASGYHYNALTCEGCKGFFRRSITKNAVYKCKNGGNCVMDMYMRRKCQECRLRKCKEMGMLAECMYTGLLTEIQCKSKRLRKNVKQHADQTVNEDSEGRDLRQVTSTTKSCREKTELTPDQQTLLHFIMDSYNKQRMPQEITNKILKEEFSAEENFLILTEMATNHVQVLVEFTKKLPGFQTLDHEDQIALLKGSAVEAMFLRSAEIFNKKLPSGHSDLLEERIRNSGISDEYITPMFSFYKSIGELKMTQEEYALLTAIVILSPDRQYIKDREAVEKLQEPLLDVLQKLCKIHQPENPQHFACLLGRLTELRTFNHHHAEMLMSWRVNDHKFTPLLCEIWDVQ
Chain of Transcriptional activator Myb (Homo sapiens) (P10242 whole entry, looked up): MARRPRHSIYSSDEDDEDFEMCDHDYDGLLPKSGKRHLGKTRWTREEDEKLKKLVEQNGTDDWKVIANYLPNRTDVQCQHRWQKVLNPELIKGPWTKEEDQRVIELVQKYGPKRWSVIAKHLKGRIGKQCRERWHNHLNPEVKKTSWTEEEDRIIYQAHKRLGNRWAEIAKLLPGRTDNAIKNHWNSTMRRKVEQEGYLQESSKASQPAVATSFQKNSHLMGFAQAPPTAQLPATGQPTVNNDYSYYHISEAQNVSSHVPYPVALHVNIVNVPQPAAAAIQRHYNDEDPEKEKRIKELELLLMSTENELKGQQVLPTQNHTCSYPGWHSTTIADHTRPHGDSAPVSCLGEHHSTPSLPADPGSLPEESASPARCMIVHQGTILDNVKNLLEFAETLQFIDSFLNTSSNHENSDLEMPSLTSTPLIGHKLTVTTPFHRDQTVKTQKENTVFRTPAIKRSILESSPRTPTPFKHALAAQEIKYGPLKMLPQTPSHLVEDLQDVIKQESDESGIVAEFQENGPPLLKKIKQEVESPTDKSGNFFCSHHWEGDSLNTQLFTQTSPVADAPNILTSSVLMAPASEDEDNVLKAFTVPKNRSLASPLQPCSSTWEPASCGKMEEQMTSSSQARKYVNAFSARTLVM
Chain of Steroid hormone receptor ERR1 (Homo sapiens) (P11474 whole entry, looked up, the tested form may be a part): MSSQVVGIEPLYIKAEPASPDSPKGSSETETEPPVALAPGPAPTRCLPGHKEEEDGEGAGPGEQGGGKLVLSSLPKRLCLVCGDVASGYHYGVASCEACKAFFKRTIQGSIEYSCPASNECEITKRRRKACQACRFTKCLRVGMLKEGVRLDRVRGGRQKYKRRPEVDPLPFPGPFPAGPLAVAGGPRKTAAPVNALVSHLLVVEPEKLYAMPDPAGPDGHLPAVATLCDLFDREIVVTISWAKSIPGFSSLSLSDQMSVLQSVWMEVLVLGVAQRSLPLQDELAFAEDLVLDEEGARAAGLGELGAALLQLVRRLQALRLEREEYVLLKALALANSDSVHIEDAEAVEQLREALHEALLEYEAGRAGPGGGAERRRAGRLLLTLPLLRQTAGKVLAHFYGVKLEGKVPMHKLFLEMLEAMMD

Take `[F][Sn]([c]1ccccc1)([c]1ccccc1)[c]1ccccc1`: the call in assay [1], in assay [3], in assay [4], in [5] and in assay [6] was inactive. In addition, the AC50 in [2] was 326 nM (active); in assay [7], 2.24 µM (active); in assay [8] it was 294 nM (active); in assay [9], 312 nM (active); in assay [10], 2.12 µM (active).
Take `CN(CCCC(O)c1cccnc1)N=O` (stereo not given): the outcome in assay [1], in [2], in assay [11], in assay [3], in assay [4] and in assay [5] was inactive. Moreover, the molecule was called inactive in [6], in [12], in assay [7], in [8], in [9] and in assay [10].
`Cc1cc(C(F)(C(F)(F)F)C(F)(F)F)ccc1NC(=O)c1cccc(I)c1C(=O)NC(C)(C)CS(C)(=O)=O`: the result in [1], in assay [2], in assay [3], in assay [13], in assay [14] and in assay [4] was inactive. Further, the molecule was called inactive in assay [7], in assay [8], in [9] and in [10].
In the case of `CC(=O)CN(CC(C)=O)N=O`, the outcome in [1], in [15], in [2], in assay [16], in assay [14] and in assay [6] was inactive. In addition, the outcome in assay [7], in [8], in assay [9] and in assay [10] was inactive.
Turning to `N#Cc1ccncc1`, the outcome in [1], in assay [15], in assay [2], in assay [16], in assay [14] and in [17] was inactive. Moreover, the call in assay [5], in assay [18], in [6], in [12], in [7] and in [9] was inactive. Also, in assay [10], the result was inactive.
As to `c1ccc(-c2cccc(-c3ccccc3)c2)cc1`, in assay [1], the AC50 is 27.3 µM (active). Besides, the call in [2], in assay [3], in assay [4], in [19], in [17] and in assay [7] was inactive. Moreover, the molecule was classed as inactive in [8], in assay [9] and in [10].
